Laboratory results: ChEMBL document CHEMBL4513216, “Probing the Open Global Health Chemical Diversity Library for Multistage-Active Starting Points for Next-Generation Antimalarials” (ACS Infect Dis, 2020)
Screen size: about 65,000 compounds; about 2,100 (3.2%) showed an effect of 50% or more. The median lay at about -52%. The sample holds strong results, similar compounds and a random draw of the others, so the mix is not that of the screen.

Test system: Plasmodium falciparum
Experiment: Screen against P. falciparum Asexual Blood Stage (ABS), at 5uM
Format: functional, Dd2
Details: tested at 5 uM

Structure (SMILES) | INHIBITION
CCn1nc(C)c2nc(C(C)C)nc(NCCc3ccc(O)cc3)c21 | -3.69%
COc1ccc(CC(=O)N2CCCC(n3nc(C)cc3C)C2)cc1 (stereo not given) | -9.14%
O=C1NCC2(CCCN(Cc3ccc(F)cc3)C2)Oc2ccccc21 (stereo not given) | -41%
CC(C)(CNc1cccc(Cl)c1)NC(=O)C1CCCN(CC(N)=O)C1 (stereo not given) | -34.6%
Cc1ccc(C(=O)NC(CN2CCCC2=O)c2ccccc2)cn1 (stereo not given) | -81.3%
N#CC1CCCN(c2ncnc3c2CCN(Cc2ccccc2)CC3)C1 (stereo not given) | -71.7%
CC(C)(C(=O)NCC1CCN(Cc2ccccn2)C1)c1ccccc1 (stereo not given) | 40.4%
CC(CCc1ccc(F)c(F)c1)NS(=O)(=O)Cc1ccon1 (stereo not given) | -44.6%
CC(C)(C)n1nnnc1CN(CCc1ccccc1)Cc1ccccc1 | 20.2%
CC1CCc2nn(CCNC(=O)Cc3ccc(F)cc3)c(=O)cc2C1 (stereo not given) | -65.3%
CC(C)(C)c1ncc(C(=O)NCc2ccccc2CN2CCCC2)s1 | -23.4%
CCS(=O)(=O)N1CC(=O)N(Cc2ccccc2OC)CC(O)C1 (stereo not given) | -105%
COC(=O)CN(C(=O)c1cc(C)c(F)cc1F)c1cccc(C)n1 | -97.6%
COCc1nn(CC2CC2)c2c1CN(Cc1cccs1)CC2 | 50%
CCOc1nnc(CN2CCN(CCOC)C(C)C2)s1 (stereo not given) | 1.7%
CC(=O)N1CCN(C(=O)c2cc(C(C)C)no2)[C@H]2CS(=O)(=O)C[C@H]21 | -67%
CC(O)CNc1c(NCc2ccco2)c(=O)c1=O (stereo not given) | -192%
CSc1ccc(-c2nc(CN3CCNCC3C)c(C)o2)cc1 (stereo not given) | 35.1%
Fc1cccc(C(NCc2ncc[nH]2)c2ccccc2)c1 (stereo not given) | 69.1%
COc1cc(NC(=O)N2CCCC2c2nncn2C)ccc1Br (stereo not given) | -53.7%
COC(=O)c1ccc(CNCc2cn(C)nc2C)cc1 | -133%
Cc1ccc2ncccc2c1CN1CC[C@H](N(C)C)[C@H](CCC(=O)O)C1 | -3.92%
NC(=O)CC1CCN(C(=O)c2cccn2Cc2cccs2)CC1 | -68.7%
c1ccc(COc2ccccc2CNC2CCc3ncnn3C2)cc1 (stereo not given) | 69.4%
Cc1noc(C)c1CNC1CCN(c2ccccc2OC(F)F)C1 (stereo not given) | 63.7%
O=C(NCCCSc1ccc(F)cc1)C1CCc2cn[nH]c2C1 (stereo not given) | -54.6%
O=C1NCCCC12CCN(Cc1ccc(-c3ccccc3)s1)C2 (stereo not given) | -138%

Structure (SMILES) | INHIBITION
Cc1cc(C)n(CCN2CCC(N(C)Cc3noc(C4CC4)n3)C2)n1 (stereo not given) | -148%
CCN1CCCC(CN(C)c2nccc(-c3ccc(C)nc3C)n2)C1 (stereo not given) | 26.3%
O=S(=O)(NCCc1ccccc1F)N1CCOCC1 | -122%
Cc1nc(C)c(C(=O)N2Cc3ccccc3OCC2Cn2ccnc2)s1 (stereo not given) | -22.8%
Fc1ccccc1-c1nccnc1C1CCCNC1 (stereo not given) | 10.7%
CNC(=O)c1cc(NC(=O)NCC2CCS(=O)(=O)C2)ccc1OC (stereo not given) | -116%
Cc1ncsc1C(=O)NC1CCN(Cc2ccc(C(F)(F)F)cc2)CC1 | -104%
Cc1ccc(C(=O)N2C[C@@H]3[C@@H](C2)OCC(=O)N3Cc2cccnc2)o1 | -84.3%
CC(C)CS(=O)(=O)N1CCC2(CN(c3cccc(F)c3)C(=O)CN2C)C1 (stereo not given) | -101%
Cc1csc(C(=O)N2CCC(O)(CN3CCc4ccccc4C3)C2)c1 (stereo not given) | -1.9%
Cc1ccc(N2CC[C@H]3CO[C@H](CN(C)Cc4ccco4)[C@H]3C2)nn1 | -35.9%
COc1ccccc1CN1CC(OC)CN(C(=O)OCC(C)C)CC1=O (stereo not given) | -40.4%
COc1ncccc1CNCc1c(C(C)C)nn(C)c1N(C)C | 11%
Cc1nnc(N2C[C@@H](OCCCn3cccn3)[C@H]3OCCC[C@H]32)s1 | -31.4%
CC(C)c1nc(N2CCC(N3CCCC(O)C3)CC2)c2cnn(C)c2n1 (stereo not given) | -33.8%
CCCS(=O)(=O)CCSc1cccc(C#N)c1 | -113%
O=C1N[C@@H]2CCN(C(=O)C3CC3)[C@@H]2C(=O)N1c1ccc(F)cc1 | -99.9%
CCn1cc(CN2CCN(Cc3cccc(OC)c3)C(=O)C2)cc1C#N | 47.9%
CCc1nnc(NC(=O)c2ccc(C3CCCN3CC(C)C)s2)s1 (stereo not given) | -54.1%
CC(C)c1nc(CN2CCCC2CN2CCCC2)cs1 (stereo not given) | 68%
CCC1CN(Cc2c(O)ccc3oc4c(c23)CCCC4)CCO1 (stereo not given) | 60%
COc1ccccc1OCC(=O)NS(=O)(=O)c1ccc(Br)s1 | -26.8%
COCCN(Cc1cccs1)c1nc(CCN)nc2ccccc12 | 62.2%
COc1cc(C(=O)NCC2CC2)nc2c(C)cc(F)cc12 | -103%
CC(O)CN1CCN(Cc2csc(-c3ncccn3)n2)CC1 (stereo not given) | -107%
CC(C)c1[nH]c2ncccc2c1CN1CCC(O)CC1 | -59.2%
CN(C)C[C@@H]1CCC[C@@H]2CN(c3nccc(C(F)(F)F)n3)C[C@@H]21 | 64.8%

Structure (SMILES) | INHIBITION
COc1ccc(C2CCCN2C(=O)NCCn2ccnc2)cc1OC (stereo not given) | -189%
O=C(NCCN1CCOCC1)c1ccnn1-c1ccc2ccccn12 | -33.3%
CN(C)C(C)(C)CNC(=O)C(C)(C)c1ccccc1F | 53.3%
COc1ccc(CN2CCOCC3(CCN(C4CCOCC4)C3)C2)cc1 (stereo not given) | 61%
CCn1c(=O)nc(N)c2c(-c3ccc(OC)cc3)csc21 | -67.6%
CN1CCCc2cc(-c3cncn3CC(=O)NC(C)(C)C)ccc21 | -38.6%
Cc1[nH]c2ccccc2c1-c1ccnc(N[C@H](CO)CC(C)C)n1 | 51.9%
O=C1N[C@@H]2CCN(C(=O)C3CCCC3)[C@@H]2C(=O)N1c1ccc(F)cc1 | 56.1%
Cc1ccc(CN(Cc2ccncc2)C2CC(C)(C)NC(C)(C)C2)o1 | 66.9%
COCCC(=O)NC1CCN(CC2(c3cccc(F)c3)CCCC2)CC1 | 69.1%
O=C(CCC(F)(F)F)N1CCCC(CO)(CC2CC2)C1 (stereo not given) | -11.2%
c1ccc(-c2nnc3n2CCN(Cc2ccc4c(c2)OCCO4)C3)cc1 | 58.5%
O=S(=O)(c1ccccc1F)N1CCCC(c2nccs2)C1 (stereo not given) | -129%
COc1cccc(F)c1CN1CCC(c2nc(C)cc(C)n2)C1 (stereo not given) | 23.3%
CC(C)(C)NC(=O)CN1CCCNCC1 | -113%
Cc1nc(C)n(CC2CCCN2Cc2nnc(-c3ccco3)o2)n1 (stereo not given) | -53.7%
CCC1=N[C@@]2(CC[C@@H]3CN(C(=O)NCc4ccccc4C)C[C@@H]32)C(=O)N1 | -16%
Cc1cc(C)cc(CN2CCC3(CC2)CC(Nc2ncccn2)CO3)c1 (stereo not given) | 60.2%
COc1cccc(CN2C[C@H]3CCNCC[C@H]3S2(=O)=O)c1 | 17.1%
O=c1[nH]ccc2cc(-c3cc(O)cc(CCC4CCCCN4)c3)ccc12 (stereo not given) | -57.5%
NC(=O)C1(CCCc2ccccn2)CCCN(Cc2ccncc2)C1 (stereo not given) | -123%
CN1CCc2nc(C3CCN(C(=O)CCC4CCCC4)CC3)ncc2C1 | -37.6%
CC(=O)Nc1nc(C(=O)N2CCCC(n3cncn3)C2)cs1 (stereo not given) | -101%
CCC(=O)N1CCC2(CC1)COCCN2Cc1ccc(F)cc1 | -31.7%
Cc1cnc(C)c(Oc2ccc(Cl)c(CN3CCCC3)c2Cl)n1 | -31.4%
COCCN1Cc2ccccc2C2(CCN(C(=O)c3ccco3)CC2)C1 | -50.4%
O=C(c1cccnc1O)N1CCN(Cc2ccccc2F)CC1 | -14.3%

Structure (SMILES) | INHIBITION
CCC1c2ccsc2CCN1Cc1cc2c(cc1OC)OCCO2 (stereo not given) | 67.3%
COc1cccc(CN2CC(=O)N(c3ccccc3C)CC2C)c1OC (stereo not given) | 53.8%
NCCn1nc(C2CCN(C(=O)CC3CCCCC3)C2)c2nccnc21 (stereo not given) | -16.3%
CN1CCN(CCCNS(=O)(=O)Cc2ccccc2F)CC1 | 18.6%
Cc1ccc(CN(CCN(C)C)Cc2nc3ccccc3[nH]2)s1 | 61.2%
CCOc1ccc(CNC(=O)N(C)CC(C)(C)O)cc1C | -65.1%
CCO[C@H]1C[C@@H](O)C12CCN(C1CCN(c3ccccc3C)CC1)CC2 | 10.7%
Cc1cnn(CCNCc2ccc(OCc3noc(C)n3)cc2)c1 | -14.8%
CC(Cn1ccnc1)NC(=O)N1CCN(Cc2ccsc2)CC1 (stereo not given) | 58.4%
O=C(Cc1cccs1)Nc1cnn(C2CCOCC2)c1 | -142%
O=C1NC(c2ccccc2)=N[C@@]12CC[C@@H]1CN(Cc3ccncc3)C[C@@H]12 | 15.3%
O=C(C1CCCC1)N1CCC(C2CCN(Cc3ccc(Cl)cc3)C2)CC1 (stereo not given) | 64.3%
Cc1ccc(CN2Cc3c(C(=O)N(C)C)nn(C)c3C2)s1 | -70.8%
CCN1CCN(CCNC(=O)c2ccn(-c3ccc(F)cc3)n2)CC1 | -11.4%
Cc1c(C(=O)NCCC(=O)N2CCCC2)cccc1-c1ccccn1 | -47.4%
CC(C)C(=O)N1CCC(C2C(=O)Nc3ccccc32)CC1 (stereo not given) | -81.3%
Cc1cnn(C2CN(c3ccccc3S(=O)(=O)C(F)(F)F)C2)c1 | -111%
Cc1c(C(=O)NCC2CCS(=O)(=O)C2)cnn1-c1ccccc1 (stereo not given) | -29.9%
Cc1cc(NC(=O)CN(c2ccccc2)C(C)C)on1 | -5.31%
CS(=O)(=O)NC[C@]12COC[C@H]1CN(C(=O)C1CC(F)(F)C1)C2 | -80.1%
OCC1(O)CCCN(Cc2ccccc2OCCc2ccccc2)CC1 (stereo not given) | 65.1%
COCC(=O)N1CCC2(CCN(Cc3ccccn3)CC2)CC1 | -158%
Cc1n[nH]c(C2CN(C(=O)c3ccco3)CCO2)n1 (stereo not given) | -132%
Cc1ccc(N2CCc3ncnc(C4CC4)c3CC2)nn1 | -150%
